We go through eight compounds from PubChem BioAssay (NCI).

Assay in all cases: NCI-60 one-dose screen, 48 h (100 = growth as untreated, 0 = no growth, -100 = all killed)
In assay [1] the test system is HCT-15 colon. The following applies: 10 µM unless noted.
Assay [2] has as its system HT29 colon. Particulars: 10 µM unless noted.
The subject of assay [3] is SNB-75 CNS. The following applies: 10 µM unless noted.
For assay [4], the system named is SNB-19 CNS. Particulars: 10 µM unless noted.
Assay [5] concerns U251 CNS. The following applies: 10 µM unless noted.
Assay [6] relates to PC-3 prostate. Particulars: 10 µM unless noted.
Assay [7] has as its system SK-MEL-5 melanoma. Particulars: 10 µM unless noted.
For assay [8], the system named is UACC-62 melanoma. Particulars: 10 µM unless noted.
The test system of assay [9] is LOX IMVI melanoma. Particulars: 10 µM unless noted.
The subject of assay [10] is SK-MEL-28 melanoma. The following applies: 10 µM unless noted.
Assay [11] has as its system EKVX NSCLC. Particulars: 10 µM unless noted.
Assay [12] has as its system SN12C renal. Particulars: 10 µM unless noted.
The subject of assay [13] is UO-31 renal. Particulars: 10 µM unless noted.
For assay [14], the system named is TK-10 renal. The following applies: 10 µM unless noted.
The test system of assay [15] is CAKI-1 renal. The following applies: 10 µM.
Assay [16] has as its system CCRF-CEM leukemia. Particulars: 10 µM unless noted.
In assay [17] the test system is MOLT-4 leukemia. Particulars: 10 µM unless noted.
Assay [18] deals with ACHN renal. The following applies: 10 µM unless noted.
In assay [19] the test system is SK-MEL-2 melanoma. Particulars: 10 µM unless noted.
In assay [20] the test system is A498 renal. Particulars: 10 µM unless noted.

Structures are written as SMILES. About 83,000 compounds went through this panel and 20% of them were active in at least one assay; those are over-represented in the sample as a whole.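 Negative percent growth values reflect cell death: -40 means 40% of the cells present at the start died, and -100 means all died.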 Values without a mark were called inactive. The source made the active and inactive calls. How the source made its calls: active means growth percent below 10; inactive means the rest.

For `Nc1nc(-c2cccc([N+](=O)[O-])c2)c(N=Nc2ccccc2Cl)s1`, the growth in assay [1] was 48.9%; in [2], 87.1%; in [3], 76.8%; in [4], 82%; in assay [5], 43.9%; in [6], 64.9%. The growth in assay [7] is 80.8%; in assay [8] it was 71.6%; in [9], 25.3%; in assay [10], 93.7%; in [11], 79.6%; in assay [12], 73.7%. Moreover, the growth in assay [13] was 63.8%; in assay [14], 85.7%; in assay [15], 28.8%; in assay [16], 66.8%; in assay [17], 68.7%.
For `Cc1ccc(NC(=O)N[C@@H](Cc2cc(F)cc(F)c2)C(=O)NC2C(=O)N3CCC[C@H]3C(=O)N3CCCC[C@H]3C(=O)N[C@@H](C)C(=O)N3C[C@H](C)C[C@H]3C(=O)O[C@H]2C)c(F)c1` (stereo not given in full), the growth is 14.1% in assay [1]; 26.5% in [2]; 34.7% in [3]; 26.3% in [4]; 28.3% in assay [5]; 15% in assay [6]. Moreover, the growth in assay [7] is 2.32% (active); in [8], 30.3%; in [9] it was 25.3%; in assay [10], 44.1%; in assay [11] it was 29.5%; in [12] it was 23.5%. Also, the growth in assay [13] is 30.2%; in assay [14], 53.9%; in assay [15], 22.2%; in [16] it was 34.2%; in assay [17] it was 40.3%.
Take `Cc1cccc(NC(c2cc3cccc4ccc5cccc2c5c43)c2nnnn2C(C)(C)C)c1C` (stereo not given): the growth in assay [1] is 88.7%; in assay [2], 82.1%; in [3] it was 93.7%; in [4] it was 91.1%; in [5] it was 95.3%; in [6] it was 77.5%. Besides, the growth was 97.4% in assay [7]; 62.3% in [8]; 80.2% in [9]; 102% in assay [10]; 75.2% in assay [11]; 66.9% in assay [13]. Besides, the growth is 138% in assay [14]; 90.4% in assay [18]; 66.3% in assay [15]; 95% in assay [16]; 76% in assay [17].
In the case of `CC(=O)Oc1ccc(CCN2C(=O)CSC2=S)cc1`, the growth in assay [1] is 62.3%; in assay [2] it was 107%; in assay [3], 103%; in assay [4], 94.9%; in assay [5], 104%; in assay [6], 78.2%. The growth in assay [7] is 86%; in assay [8], 85.7%; in assay [9], 41.6%; in assay [10], 90.6%; in assay [11], 97.3%; in [12], 69%. Further, the growth in assay [13] is 76.8%; in [14] it was 57.9%; in assay [18], 93.6%; in assay [15] it was 81.6%; in assay [16], 57.9%; in assay [17] it was 88.2%.
For `O=C1c2c(c3c4cc(Br)ccc4[nH]c3c3ccc4ccccc4c23)C(=O)N1CCN1CCCCC1`, the growth in assay [1] is -60% (active); in [2], 10.3%; in [3], 49.6%; in [4] it was 37.7%; in [5] it was -10.9% (active); in [6], 65%. Besides, the growth in assay [7] was 68.3%; in [8] it was 59.5%; in assay [10], 93.5%; in assay [19], 112%; in assay [11], 81.1%; in assay [12], 41.1%. The growth is 48.7% in [13]; 132% in [14]; 18.5% in [18]; 31.2% in [15]; 72.7% in [20]; -0.774% (active) in assay [16]. Besides, the growth in assay [17] is -1.44% (active).
Take `CS(=O)(=O)c1ccc2c(c1)c1c(n2C(=O)c2ccc(Cl)cc2)CCCC1`: the growth in [1] is 25.7%; in assay [2], 5.05% (active); in [3] it was 5.66% (active); in assay [4], 34.9%; in assay [5], 19.9%; in assay [6], 22.7%. Also, the growth in assay [7] is 25.5%; in assay [8], 23.8%; in assay [9] it was 40.5%; in assay [10] it was 60.9%; in [11] it was 59.7%; in assay [13], 40.3%. In addition, the growth is 67.6% in assay [14]; 43.6% in assay [18]; 37.1% in assay [15]; 38.2% in assay [20]; 25.4% in [16].
Regarding `COc1ccc(CCN2C(=O)CSC2=S)cc1OC`, the growth is 84% in assay [1]; 109% in [2]; 112% in assay [3]; 99.9% in [4]; 99.5% in assay [5]; 91.2% in assay [6]. Also, the growth is 85.2% in assay [7]; 97% in assay [8]; 56.6% in assay [9]; 102% in assay [10]; 103% in [11]; 83% in assay [13]. Also, the growth in assay [14] is 55.6%; in [15], 84.6%; in [16] it was 63%; in [17], 88.7%.
On to `C#C[C@]1(O)CC[C@H]2[C@@H]3CC=C4c5sc(Nc6cccc(Cl)n6)nc5CC[C@]4(C)[C@H]3CC[C@@]21C`, for which the growth in assay [1] is -66.9% (active); in assay [2], 3.69% (active); in assay [3], -25% (active); in [4] it was -1.43% (active); in assay [5], 4.83% (active); in assay [6] it was 4.35% (active). In addition, the growth in assay [7] was -90.7% (active); in assay [8], -14.4% (active); in assay [10] it was -59.9% (active); in assay [19], -24.9% (active); in [11], 1.89% (active); in assay [12], 40%. The growth in [13] was -37.8% (active); in [14] it was 33.2%; in [18], 16.4%; in assay [15], -40.6% (active); in assay [20], -62.6% (active); in assay [16] it was 5.11% (active). In addition, in [17], the growth is -15.9% (active).
